# ERK EGF block: qHTS Assay for Inhibitors of the ERK Signaling Pathway using a Homogeneous Screening Assay; Stimulation with EGF | Potency, µM (doses to about 11.5 µM), for inactives: at the top dose activity change, negative = inhibition, most hits filed as inhibitors | 130,000 compounds, 0.41% hits | HEK293-V1b, EGF-stimulated phospho-ERK AlphaScreen | AID 1454, 2008; active = well fitted inhibition curve with a large enough effect;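 also: plate controls were stimulated vehicle wells for no effect and unstimulated vehicle basal for full effect; nearly all actives have a fitted effect of over 55% in size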
#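 HEK293 cells stably expressing V1b receptor, serum-reduced (1% FBS) overnight, pretreated 30 min with compound, then stimulated 5 min with 25 nM EGF; phospho-ERK detected by AlphaScreen SureFire. AC50 from Hill fits, normalized to DMSO and EGF.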
# * marks the source's active call; other numbers are inactive results; [ ] = dose if it differs, or a comment. The sample as a whole holds a higher share of hits than the screen did. Potency is read from the fitted curve at half-maximal effect.
SMILES,ERK EGF block
CC(Nc1ncnc2nc[nH]c12)c1ccccc1 (configuration not stated),1%
CC1=NN(c2ccccc2)C(=O)/C1=C\C=C1\N(C)c2ccccc2C1(C)C,16µM*
O=C(Nn1c(-c2ccncc2)nc2ccccc2c1=O)c1ccccc1Br,-2%
C[C@H](O)CO[C@H]1[C@H]2O[C@H]3[C@H](O)[C@@H](O)[C@@H](O[C@H]4[C@H](O)[C@@H](O)[C@@H](O[C@H]5[C@H](O)[C@@H](O)[C@@H](O[C@H]6[C@H](O)[C@@H](OC[C@H](C)O)[C@@H](O[C@H]7[C@H](O)[C@@H](OC[C@H](C)O)[C@@H](O[C@H]8[C@H](O)[C@@H](O)[C@@H](O[C@@H]([C@@H]1O)[C@@H](CO)O2)O[C@@H]8CO)O[C@@H]7CO)O[C@@H]6CO)O[C@@H]5CO)O[C@@H]4CO)O[C@@H]3CO,9%
O=C(O)c1cccc(Nc2ncnc3sccc23)c1,-2%
NC(=S)N=Nc1c(O)n(Cc2ccccc2)c2ccccc12,2%
COc1cc2ncnc(NCCc3ccccc3)c2cc1OC,3.5µM*
Cc1cc([N+](=O)[O-])ccc1N=Nc1c(N)[nH]n(-c2ccccc2)c1=O,-2%
Cc1nc2ccc(NC(=O)c3cncc(Br)c3)cc2s1,1%[57.5 µM]
COc1ccc(NC(=O)N2CCC3(CC2)CCN(C(=O)c2csnn2)CC3)cc1,-10%
CN1CCN(c2ccc(NC(=O)COc3ccccc3[N+](=O)[O-])cc2)CC1,-6%
C(=N\N1CCN(Cc2ccccc2)CC1)/c1cccnc1,4%
COC(=O)C1=C(C)[C@@H](O)[C@@H](C)[C@](C)(c2cc(OC)c(C)c(OC)c2COc2ccccc2)O1,-9%
COc1ccccc1-c1cn[nH]c1-c1ccc(OCc2ccc([N+](=O)[O-])cc2)cc1O,8%[57.5 µM]
Cc1ccc(-c2cc(C(=O)Nc3ccccn3)c3ccccc3n2)o1,-4%
CC1=C/C(=N\Nc2ccccc2[N+](=O)[O-])CC(C)(C)C1,13µM*
COc1cccc([C@@H]2Oc3ccc(Br)cc3C[C@H]2OC(=O)NS(=O)(=O)c2ccc(F)cc2)c1,-3%
Cc1cc(C)nc(S/C=C/C(=O)c2ccccc2F)n1,28µM*
COc1ccc(/C=C/C(=O)c2cc(Cl)ccc2O)c(OC)c1,2%[57.5 µM]
Cc1ccc(NC(=S)NC(=O)c2ccc(F)cc2)cc1S(=O)(=O)Nc1cccc(Cl)c1,-5%
Nc1[nH]n(-c2ccccc2)c(=O)c1N=Nc1ccc2c(c1)OCO2,22µM*
COc1ccccc1-c1cncnc1NCc1cccc(C)c1,23%
CCn1ccnc1CN1CCc2c([nH]c3ccccc23)C1C(C)(C)C (configuration not stated),32µM*
COC(=O)[C@@]1(Cc2ccccc2)[C@H]2c3cc(C(=O)N(C)C)n(Cc4cc(C)n(C)n4)c3C[C@H]2CN1C(=O)c1ccccc1,-3%
CC1CC[C@]2(CO)CC[C@]3(C)C(=CCC4[C@@]5(C)CCC(O)C(C)(C)C5CC[C@@]43C)C2C1C (some centres not stated),-9%
SMILES,ERK EGF block
COc1ccc(Cl)cc1C(=O)Nc1ccc(NC(=O)C(C)C)cc1,-5%
CC1CCCN(C2=C(Cl)C(=O)N(c3cccc(Cl)c3)C2=O)C1 (configuration not stated),1%
O=C(Nc1nnc(-c2ccncc2)o1)c1ccc(Br)s1,-2%
CN1/C(=C\C(=O)Nc2cccc(Cl)c2)C(C)(C)c2ccccc21,8%
COC(=O)N[C@@H](c1cccc(F)c1)[C@@H](C)[N+](=O)[O-],8%
C=CC(N)CCC(=O)O (configuration not stated),5%
COC(=O)[C@@H]1C[C@@H]2CC[C@@H](O)C[C@@H]2N1Cc1ccc(C)s1,1%
COc1ccc(Nc2oc(-c3ccc(OC)cc3)nc2C#N)cc1,-3%[57.5 µM]
COCCOc1ccc(C(F)(F)F)cc1NC(=O)c1ccccc1,-3%
CCN1/C(=C\C(=S)Nc2ccccc2)Sc2ccccc21,5%
O=[N+]([O-])c1c(Nc2ccccn2)cc(Cl)c2nonc12,14µM*
CC1CCC(C(C)C)C(OC(=O)C2=C3c4ccccc4S(=O)(=O)N3CC2)C1 (configuration not stated),3%
O=[N+]([O-])c1cc(Cl)ccc1N1CCOCC1,3%
COc1ccc(/C=N/NC(=O)c2cccnc2)cc1COc1ccc(NC(C)=O)cc1,1%[57.5 µM]
O=C(CCN1CCC(c2ccc(Cl)s2)=N1)c1ccc(Cl)s1,-12%[57.5 µM]
C=CCOC(=O)N[C@@H](c1ccc(Br)cc1)C(C(C)=O)C(C)=O,0%
COc1cc(/C=C2\C(=O)NN(c3ccccc3)C2=O)ccc1OCC(N)=O,0%
CC(=O)/C(=N/Nc1ccc(Br)cc1)N1CCCc2ccccc21,-3%[57.5 µM]
CCN1C(=O)/C(=C2\Sc3ccccc3N2CC)OC1=S,13%
O=C(CSc1nnc(-c2ccco2)o1)c1ccc(O)cc1O,-1%
O=[N+]([O-])c1cnc(Sc2ccncn2)s1,14µM*
Cc1ccc(S(=O)(=O)NC(=O)O[C@@H]2C(=O)c3cc(Br)ccc3O[C@H]2c2ccc3c(c2)OCO3)cc1,5%
C[C@@H]1C[C@H]2[C@H]3C[C@@H](F)C4=CC(=O)C=C[C@]4(C)[C@@]3(Cl)[C@@H](O)C[C@@]2(C)[C@@H]1C(=O)COC(=O)C(C)(C)C,-3%[25.7 µM]
Cn1cc(/C=C2\SC(=O)N(c3ccccc3)C2=O)c2ccccc21,13%
Cc1cc2c(c(SCC(=O)Nc3ccc(C)c(C)c3)n1)C(=O)OC2,-1%

# Compound activity: PubChem BioAssay, National Center for Advancing Translational Sciences (NCATS)
